The test system of the assay is TYKNU. Nature of the assay: fractional viability relative to vehicle; TYKNU is a high-grade serous ovarian cancer line; higher = less growth inhibition. Conditions: 72 h. Summed up:
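TYKNU control cells or lentiCRISPRv2 knockout derivatives were seeded at 500 cells per well into drug-stamped 384-well plates holding a ~2100-compound library at 2 or 10 μM, in duplicate. Cells were grown at 37 °C in 5% CO2 in RPMI 1640 with 10% FBS, and drug treatment lasted 72 h. Viability was read by Cell Titer Glo luminescence. Duplicate treatment wells were averaged and normalised to duplicate control wells from the same plate position.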

Setting [1] is: 2uM, genotype: DNM1L knockout (sgDNM1L #1).
[2] abbreviates: 2uM, genotype: sgCTRLA1 (non-targeting control).
The mark [3] stands for this setting: 10uM, genotype: DNM1L knockout (sgDNM1L #1).
Where [4] appears, read: 10uM, genotype: sgCTRLA1 (non-targeting control).

Where a name gives a salt, the structure may show the parent alone. The full ranking holds about 2,000 compounds; the median of “fractional viability relative to vehicle” is about 0.91, and the lowest 2% start at about 0.045. This is one part of a sample in which the lowest values are shown more often than they occur.

For the compound `COc1nc(OCc2cccc(-c3ccccc3)c2C)ccc1CNCCNC(C)=O` [PD-1/PD-L1 inhibitor 2], the fractional viability was 0.852 under setting [1], 0.872 under setting [2], 0.501 under setting [3] and 0.0875 under setting [4].
On the same counts, the results for `O=C(/C=C\n1cnc(-c2cc(C(F)(F)F)cc(C(F)(F)F)c2)n1)NNc1ccccn1` [Verdinexor (KPT-335)] are 0.137, 0.13, 0.162 and 0.121.
In the case of `C[C@@H]1O[C@@H](O[C@H]2[C@H](Oc3cc(O)c4c(c3)O[C@H](c3ccc(O)cc3)CC4=O)O[C@H](CO)[C@@H](O)[C@@H]2O)[C@H](O)[C@H](O)[C@H]1O` [Naringin], the fractional viability runs as follows: under setting [1], 0.915; under setting [2], 1.12; under setting [3], 0.827; under setting [4], 1.
As to `c1nc2c(NC3CCCCC3)nc(Nc3ccc(N4CCOCC4)cc3)nc2[nH]1` [Reversine], the fractional viability was 0.545 under setting [1], 0.579 under setting [2], 0.229 under setting [3] and 0.216 under setting [4].
`CN1CCC(Nc2nc(Nc3ccc(Oc4ccccc4)cc3)c3c(=O)[nH]cc(Br)c3n2)CC1`: the fractional viability runs as follows: under setting [1], 0.131; under setting [2], 0.279; under setting [3], 0.0286; under setting [4], 0.0109.
As for `C=C1CC[C@H](O)C/C1=C/C=C1\CCC[C@]2(C)[C@@H]([C@H](C)/C=C/[C@H](C)C(C)C)CC[C@@H]12` [Vitamin D2], the fractional viability came out at 1.19 under setting [1], 1.02 under setting [2], 0.175 under setting [3] and 0.739 under setting [4].
Turning to `O=C1NC(=O)/C(=C/c2cccc(C(F)(F)F)c2)S1`, the fractional viability under setting [1] came to 0.748, the fractional viability under setting [2] was 0.945, the fractional viability under setting [3] came to 0.687 and the fractional viability under setting [4] turned out to be 0.786.
On the same counts, the results for `COc1ccc2c(c1)CCC1C2CCC2(C)C(NCCCCCCN3C(=O)C=CC3=O)CCC12` (stereo not drawn) are 0.849, 0.972, 0.942 and 0.781.
On the same counts, the results for `C[C@H]1O[C@@H](n2cc(F)c(=O)[nH]c2=O)[C@H](O)[C@@H]1O` [Doxifluridine] are 1.11, 1.13, 0.893 and 1.06.
With `CCCCc1oc2ccc(NS(C)(=O)=O)cc2c1C(=O)c1ccc(OCCCN(CCCC)CCCC)cc1` [Dronedarone HCl], the fractional viability is 0.712 under setting [1], 0.919 under setting [2], 0.0442 under setting [3] and 0.0545 under setting [4].
With `CCCCc1oc2ccccc2c1C(=O)c1cc(I)c(OCCN(CC)CC)c(I)c1` [Amiodarone HCl], the fractional viability was 0.996 under setting [1], 1.07 under setting [2], 0.736 under setting [3] and 0.965 under setting [4].
On to `CN(CCOc1ccc(NS(C)(=O)=O)cc1)CCc1ccc(NS(C)(=O)=O)cc1` [Dofetilide], for which the fractional viability reads like this: under setting [1], 0.999; under setting [2], 0.981; under setting [3], 0.838; under setting [4], 0.933.
As to `CN(C)c1nc(N(C)C)nc(N(C)C)n1` [Altretamine], the fractional viability under setting [1] came to 1.05, the fractional viability under setting [2] was found to be 1.07, the fractional viability under setting [3] is 0.977 and the fractional viability under setting [4] is 1.03.
On the same counts, the results for `CNC(=O)c1ccccc1Oc1nc(Nc2cc(OC)c(OC)c(OC)c2)ncc1Br` are 0.847, 0.94, 0.581 and 0.589.
The matching figures for `CN(CC(=O)N(Cc1ccc(C2CCCCC2)cc1)c1ccc(C(=O)O)cc1)S(=O)(=O)c1c(F)c(F)c(F)c(F)c1F`: 0.435, 0.661, 0.042 and 0.0176.
The matching figures for `FC(F)(F)c1ccc(/C=C/c2nc(COc3ccc(CCCCn4ccnn4)cc3)co2)cc1` [Mubritinib (TAK 165)]: 0.716, 0.534, 0.545 and 0.517.
Consider `O=C1CCC[C@@H]2[C@H]3CCC[N+]4([O-])CCC[C@@H](CN12)[C@@H]34` (stereo partly drawn) [Oxymatrine], for which the fractional viability by setting is: under setting [1], 0.927; under setting [2], 1.15; under setting [3], 0.812; under setting [4], 1.1.
Consider `CC1=CC(=O)NS(=O)(=O)O1` [Acesulfame Potassium], for which the fractional viability came out at 1.16 under setting [1], 1.13 under setting [2], 0.791 under setting [3] and 1.17 under setting [4].
With `CC(C)(C)c1ccc(S(=O)(=O)/C=C/C#N)cc1`, the fractional viability reads like this: under setting [1], 0.119; under setting [2], 0.091; under setting [3], 0.0418; under setting [4], 0.0217.
In turn, `Cc1ccc(S(=O)(=O)/C=C/C#N)cc1` returned a fractional viability under setting [1] of 0.0925, a fractional viability under setting [2] of 0.0355, a fractional viability under setting [3] of 0.0225 and a fractional viability under setting [4] of 0.01.
The matching figures for `C/C=C1/[C@H](O[C@@H]2O[C@H](CO)[C@@H](O)[C@H](O)[C@H]2O)OC=C(C(=O)OC)[C@H]1CC(=O)OCCc1ccc(O)c(O)c1` [Oleuropein]: 0.773, 0.978, 0.843 and 0.774.
On the same counts, the results for `CC[C@H](C)C[C@H](C)CCCCCCCCC(=O)N[C@H]1C[C@@H](O)[C@@H](NCCN)NC(=O)[C@@H]2[C@@H](O)CCN2C(=O)[C@H]([C@H](O)CCN)NC(=O)[C@H]([C@H](O)[C@@H](O)c2ccc(O)cc2)NC(=O)[C@@H]2C[C@@H](O)CN2C(=O)[C@H]([C@@H](C)O)NC1=O` [Caspofungin Acetate] are 0.98, 1.17, 0.637 and 1.01.
The matching figures for `Cc1ncc(Cl)cc1NCc1ccc(C(=O)N[C@@H](CC2CCCC2)C(=O)NC2CC2)s1`: 0.845, 0.992, 0.838 and 0.778.
Regarding `CCOc1ccc(Cc2cc([C@@H]3O[C@H](SC)[C@@H](O)[C@H](O)[C@H]3O)ccc2Cl)cc1` [Sotagliflozin (LX4211)], the fractional viability was 0.825 under setting [1], 1.02 under setting [2], 0.592 under setting [3] and 0.694 under setting [4].
Take `COC(=O)C[C@H](NC(=O)[C@H](C)NC(=O)[C@@H](NC(=O)OCc1ccccc1)C(C)C)C(=O)CF`: the fractional viability came out at 0.89 under setting [1], 1.14 under setting [2], 0.837 under setting [3] and 1.1 under setting [4].
The matching figures for `CNC(=O)c1ccccc1Nc1nc(Nc2ccc(N3CCOCC3)cc2OC)ncc1Cl`: 0.85, 0.837, 0.292 and 0.206.
On the same counts, the results for `COc1cc(N2CCC(N)CC2)ccc1Nc1ncc(Cl)c(-c2c[nH]c3ccccc23)n1` are 0.359, 0.386, 0.0459 and 0.0363.
Take `CCOc1cc(N2CCC(O)CC2)ccc1Nc1ncc2c(n1)N(C)c1ccccc1C(=O)N2C`: the fractional viability came out at 0.651 under setting [1], 0.842 under setting [2], 0.539 under setting [3] and 0.531 under setting [4].
Compound `CN(N=O)C(=O)NC1C(O)OC(CO)C(O)C1O` (stereo not drawn) [Streptozotocin (STZ)] returned a fractional viability under setting [1] of 1.1, a fractional viability under setting [2] of 1.2, a fractional viability under setting [3] of 0.905 and a fractional viability under setting [4] of 1.2.
Turning to `C/C(=N\NC(=O)c1cccc(S(=O)(=O)N2CCOCC2)c1)c1cc(Cl)ccc1O`, the fractional viability is, setting by setting: under setting [1], 0.348; under setting [2], 0.356; under setting [3], 0.242; under setting [4], 0.136.
On the same counts, the results for `COc1ccc(-c2cnc3c(-c4cccc5ncccc45)cnn3c2)cc1` are 1.18, 1.28, 1.1 and 1.2.
Take `c1cc(-c2cnn3cc(-c4ccc(N5CCNCC5)cc4)cnc23)c2cccnc2c1`: the fractional viability worked out at 0.0431 under setting [1], 0.069 under setting [2], 0.0409 under setting [3] and 0.021 under setting [4].
Turning to `COc1cc(-c2cc(-c3ccc(N4CCNCC4)cc3)cnc2C)cc(OC)c1OC`, the fractional viability by setting is: under setting [1], 0.714; under setting [2], 1.02; under setting [3], 0.834; under setting [4], 0.772.
On the same counts, the results for `CNC(=O)c1cccc(-c2ccc3c(N4CCOC[C@@H]4C)nc(N4CCOC[C@@H]4C)nc3n2)c1` are 0.277, 0.218, 0.201 and 0.237.
As for `CCCCCCCc1ccc(CCc2cccc(O)c2C(=O)O)cc1`, the fractional viability runs as follows: under setting [1], 0.825; under setting [2], 1.04; under setting [3], 0.896; under setting [4], 0.765.
On the same counts, the results for `CCCCCCCCc1ccc(CCC(N)(CO)CO)cc1` [Fingolimod (FTY720) HCl] are 0.722, 1.02, 0.0372 and 0.0418.
On the same counts, the results for `CCCCCCCCCCCCc1ccc(S(=O)(=O)Nc2nncs2)cc1` are 0.997, 1.07, 0.843 and 0.966.

These data come from the supplement of paper PMC5919970.
